Source: PubChem BioAssay (several laboratories)
An excerpt weighted towards active compounds, which were near 3.8% of everything screened.
Jurkat NFkB inh: inhibitors of the PMA/ionomycin-induced NF-kB reporter in Jurkat cells; PMA/ionomycin-induced NF-kB luciferase reporter, luminescence; inhibition, % at 4 µM; actives 0.53% (n = 330,000); AID 435003; in the data active = inhibition above about 50%
Mdm2-MdmX inh: human Mdm2/MdmX binding inhibition | actives 3% (n = 330,000) | O15151+Q00987 | SaOS-2 split-luciferase Mdm2/MdmX complementation, luminescence | inhibition, % at 8 µM;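 active = inhibition of at least 50% at 8 µM in the primary screen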
Target sequence (O15151 whole entry, looked up): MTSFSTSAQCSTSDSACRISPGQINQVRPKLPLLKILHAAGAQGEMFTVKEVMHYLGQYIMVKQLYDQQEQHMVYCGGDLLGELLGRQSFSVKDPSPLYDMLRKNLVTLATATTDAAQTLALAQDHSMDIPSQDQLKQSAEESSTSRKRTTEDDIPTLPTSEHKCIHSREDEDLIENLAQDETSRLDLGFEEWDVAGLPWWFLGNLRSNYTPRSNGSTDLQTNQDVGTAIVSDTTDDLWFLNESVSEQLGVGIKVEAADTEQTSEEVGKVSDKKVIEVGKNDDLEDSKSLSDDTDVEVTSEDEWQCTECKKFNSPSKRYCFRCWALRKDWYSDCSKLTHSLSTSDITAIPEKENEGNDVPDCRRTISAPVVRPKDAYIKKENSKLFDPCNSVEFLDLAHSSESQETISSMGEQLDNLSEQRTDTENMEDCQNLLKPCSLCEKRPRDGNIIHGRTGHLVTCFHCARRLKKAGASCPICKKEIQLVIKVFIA
Target sequence (Q00987 whole entry, looked up): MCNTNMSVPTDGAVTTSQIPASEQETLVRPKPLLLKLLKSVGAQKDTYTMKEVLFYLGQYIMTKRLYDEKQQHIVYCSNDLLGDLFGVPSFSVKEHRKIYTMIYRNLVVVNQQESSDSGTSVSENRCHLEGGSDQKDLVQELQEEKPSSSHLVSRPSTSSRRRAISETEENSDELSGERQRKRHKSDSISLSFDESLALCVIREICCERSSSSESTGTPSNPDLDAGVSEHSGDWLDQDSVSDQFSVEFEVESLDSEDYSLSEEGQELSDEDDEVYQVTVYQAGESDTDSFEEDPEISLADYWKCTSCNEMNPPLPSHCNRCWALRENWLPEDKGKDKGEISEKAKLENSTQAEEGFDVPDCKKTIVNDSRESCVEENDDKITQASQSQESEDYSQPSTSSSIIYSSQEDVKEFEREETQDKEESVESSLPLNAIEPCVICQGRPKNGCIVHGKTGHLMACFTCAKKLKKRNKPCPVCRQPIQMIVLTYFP
697 NFkB inh: inhibitors of the PMA/ionomycin-induced NF-kB reporter in 697 B cells | inhibition, % at 4 µM | 697 B-cell NF-kB luciferase reporter, 16 h | actives 0.33% (n = 330,000); in the data active = inhibition above about 35%
NTR1 agonist: activates human neurotensin receptor 1. P30989. NTR1-U2OS beta-arrestin-GFP spot imaging, agonist mode. activation, % at 20 µM. actives 0.17% (n = 330,000). AID 493036;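 active = activation at or above 40% of the spot to cytoplasm intensity ratio, with at least 20 cells analyzed; inconclusive = wells under 20 cells, flagged as cytotoxic or low count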
Beta cell apopt: blocks beta cell apoptosis; INS-1E cytokine-induced death, ATP luminescence, 48 h; percent of positive-control rescue, neutral wells zero; protection from apoptosis, % (test concentration not listed); actives 0.8% (n = 300,000); AID 435005;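 active = Every replicate reaches about 75%, or at least half do and their mean reaches it too, limit read from the data; inconclusive = At least half of replicates reach the limit but their mean does not; inactive = Under half of replicates reach the limit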;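 note: higher means more ATP so stronger rescue from cytokine killing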
A1 inh: inhibitors of the anti-apoptotic protein A1, read as caspase activation; MEF A1-2A-BIM cells, Caspase-Glo 3/7 luminescence, 3 h; percent of clofoctol response, vehicle zero; caspase activation, % (test concentration not listed); actives 0.066% (n = 330,000); AID 2462;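 active = over half of replicate activation scores above 10%, or exactly half above 10 with the replicate mean above 10; inconclusive = replicate mean below 10 yet half the replicates above 10; inactive = over half of replicates below 10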
Mdm2 MdmX conf: human Mdm2/MdmX binding inhibition, confirmed. shares compounds with Mdm2-MdmX inh. luminescent assay. inhibition, % at 8 µM. actives 55% (n = 10,000). AID 489028; in the data active = inhibition above about 40%
Full FLuc ctr: full-length luciferase inhibition in Mdm2/MdmX counter-screen; shares compounds with Mdm2-MdmX inh; SaOS-2 full-length luciferase counterscreen, luminescence; inhibition, % at 8 µM; actives 77% (n = 6,200); AID 504607;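 active = mean inhibition at 8 µM reaching about 37%, which flags the compound as non-specific, limit read from the data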;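 note: p53-null SaOS-2 cells with luciferase driven by a doxycycline-inducible promoter; compound on cells about two nights before reading with doxycycline added after day one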
Numbers stand for hits.

`CC(=O)Nc1ccccc1NC(=O)c1cc(C)ccc1C` gave Jurkat NFkB inh inactive, Mdm2-MdmX inh inactive, 697 NFkB inh inactive, NTR1 agonist inactive, Beta cell apopt inactive and A1 inh inactive.
CN1C(=O)NC(c2ccc(Cl)cc2)C2=C1CC(C)(C)CC2=O (centres undefined) was read as Jurkat NFkB inh inactive, Mdm2-MdmX inh inactive, 697 NFkB inh inactive, NTR1 agonist inactive, Beta cell apopt inactive and A1 inh inactive.
For COc1ccc2[nH]c(=O)c(CN(c3ccccc3OC)S(=O)(=O)c3ccccc3)cc2c1 the results were Jurkat NFkB inh inactive, Mdm2-MdmX inh 60, 697 NFkB inh inactive, NTR1 agonist inactive, Beta cell apopt inactive, A1 inh inactive, Mdm2 MdmX conf inactive and Full FLuc ctr 89.
Screening Cc1cccc(NC(=O)CSc2nc3ccc(NC(=O)CSc4nnnn4-c4ccccc4)cc3s2)c1C returned Jurkat NFkB inh inactive, Mdm2-MdmX inh 59, 697 NFkB inh inactive, NTR1 agonist inactive, Beta cell apopt inactive, A1 inh inactive and Mdm2 MdmX conf inactive.
Screening O=C(Nc1cccc(C(F)(F)F)c1)c1cccnc1 returned Jurkat NFkB inh inactive, Mdm2-MdmX inh inactive, 697 NFkB inh inactive, NTR1 agonist inactive, Beta cell apopt inactive and A1 inh inactive.
Screening CC(C)(C)OC(=O)C[C@@H]1C/C=C\C[C@H](CC(=O)NCCO)C(=O)N2CCC[C@@H]2COC1=O returned Jurkat NFkB inh inactive, Mdm2-MdmX inh inactive, 697 NFkB inh inactive, NTR1 agonist inactive, Beta cell apopt inactive and A1 inh inactive.
For Cc1noc(C)c1CSCC(=O)Oc1ccc(N(C)S(=O)(=O)c2ccc(Cl)cc2)cc1 the results were Jurkat NFkB inh inactive, Mdm2-MdmX inh inactive, 697 NFkB inh inactive, NTR1 agonist inactive, Beta cell apopt inactive and A1 inh inactive.
`O=C(/C=C/C(=O)NCc1cccs1)NCc1cccs1` gave Jurkat NFkB inh inactive, Mdm2-MdmX inh 62.5, 697 NFkB inh inactive, NTR1 agonist inactive, Beta cell apopt inactive, A1 inh inactive and Mdm2 MdmX conf inactive.
CCN(CC)CCNC(=O)Cn1cnc2sc(C)c(S(=O)(=O)N3CC(C)CC(C)C3)c2c1=O (centres undefined) was read as Jurkat NFkB inh inactive, Mdm2-MdmX inh inactive, 697 NFkB inh inactive, NTR1 agonist inactive, Beta cell apopt inactive and A1 inh inactive.
Cc1ccc(C)c(C2NC(=O)c3ccccc3N2)c1 (centres undefined) was read as Jurkat NFkB inh inactive, Mdm2-MdmX inh 50, 697 NFkB inh inactive, NTR1 agonist inactive, Beta cell apopt inactive, A1 inh inactive, Mdm2 MdmX conf 53 and Full FLuc ctr 55.
Screening Cc1ccc(-n2nc(C)c3c(C)c(CCC(=O)Nc4ccc(CN5CCCC5)cc4)c(C)nc32)cc1 returned Jurkat NFkB inh inactive, Mdm2-MdmX inh 89, 697 NFkB inh inactive, NTR1 agonist inactive, Beta cell apopt inactive, A1 inh inactive, Mdm2 MdmX conf 50 and Full FLuc ctr inactive.
Cc1ccnc(NC(=O)c2cc3c(=O)oc4ccc(C)cc4c3s2)c1 was read as Jurkat NFkB inh inactive, Mdm2-MdmX inh 70, 697 NFkB inh inactive, NTR1 agonist inactive, Beta cell apopt inactive, A1 inh inactive, Mdm2 MdmX conf inactive and Full FLuc ctr 74.
For O=C1[C@@H](Oc2ccccc2)[C@@H](c2ccccc2)N1c1ccccc1 the results were Mdm2-MdmX inh inactive, 697 NFkB inh inactive and NTR1 agonist inactive.
`COc1ccc(NC(=O)c2ccc3c(c2)NC(=O)CS3)cc1S(=O)(=O)Nc1ccc(Br)cc1` gave Jurkat NFkB inh inactive, Mdm2-MdmX inh 69, 697 NFkB inh inactive, NTR1 agonist inactive, Beta cell apopt inactive, A1 inh inactive, Mdm2 MdmX conf 77 and Full FLuc ctr 44.
O=[N+]([O-])c1ccccc1S(=O)(=O)Nc1ccc(S(=O)(=O)N2CCOCC2)cc1 was read as Jurkat NFkB inh inactive, Mdm2-MdmX inh inactive, 697 NFkB inh inactive, NTR1 agonist inactive, Beta cell apopt inactive and A1 inh inactive.
Screening COc1ccc(C(=O)Oc2cc3c4c(c2)C(C)=CC(C)(C)N4C(=O)C3=O)cc1OC returned Jurkat NFkB inh inactive, Mdm2-MdmX inh 67, 697 NFkB inh inactive, NTR1 agonist inactive, Beta cell apopt inactive, A1 inh inactive and Mdm2 MdmX conf inactive.
For CCOC(=O)/C=c1\s/c(=C\c2ccc(C(F)(F)F)cc2)c(=O)n1CC(=O)NCc1ccco1 the results were Jurkat NFkB inh inactive, Mdm2-MdmX inh 76, 697 NFkB inh inactive, NTR1 agonist inactive, Beta cell apopt inactive, A1 inh inactive and Mdm2 MdmX conf inactive.
Cc1ccc2nc(NC(=O)/C=C/c3ccc4c(c3)OCO4)sc2c1 was read as Jurkat NFkB inh inactive, Mdm2-MdmX inh 77.7, 697 NFkB inh inactive, NTR1 agonist inactive, Beta cell apopt 83.8, A1 inh inactive and Mdm2 MdmX conf inactive.
Screening COc1ccc(CCN(C)C2CCCN(C(=O)c3ccnn3C)C2)cc1OC (centres undefined) returned Jurkat NFkB inh inactive, Mdm2-MdmX inh inactive, 697 NFkB inh inactive, NTR1 agonist inactive, Beta cell apopt inactive and A1 inh inactive.
CC(=O)c1c(C)[nH]c(C(=O)OCC(=O)NNC(=O)c2ccc([N+](=O)[O-])cc2)c1C was read as Jurkat NFkB inh inactive, Mdm2-MdmX inh inactive, 697 NFkB inh inactive, NTR1 agonist inactive, Beta cell apopt inactive and A1 inh inactive.
CC(Sc1nnc(Cc2cccs2)n1C)C(=O)Nc1ccc(C(N)=O)cc1 (centres undefined) was read as Jurkat NFkB inh inactive, Mdm2-MdmX inh inactive, 697 NFkB inh inactive and NTR1 agonist inactive.
Screening CCOC(=O)c1c(NC(=O)c2cc(-c3ccc(O)cc3)on2)sc(C(C)=O)c1C returned Jurkat NFkB inh inactive, Mdm2-MdmX inh 70, 697 NFkB inh inactive, NTR1 agonist inactive, Beta cell apopt inactive, A1 inh inactive and Mdm2 MdmX conf inactive.
`Cc1ccc(CNC(=O)CCS(=O)(=O)c2ccc3c(c2)CC(C)N3C(=O)C2CC2)cc1` (centres undefined) gave Jurkat NFkB inh inactive, Mdm2-MdmX inh 63, 697 NFkB inh inactive, NTR1 agonist inactive, Beta cell apopt inactive, A1 inh inactive, Mdm2 MdmX conf 49 and Full FLuc ctr 50.
CCCCN(C(=O)C1CC(=O)N(c2ccc(OC)cc2OC)C1)c1c(N)n(CC(C)C)c(=O)[nH]c1=O (centres undefined) was read as Jurkat NFkB inh inactive, Mdm2-MdmX inh inactive, 697 NFkB inh inactive, NTR1 agonist inactive, Beta cell apopt inactive and A1 inh inactive.
Screening O=C(Nc1ccc(CN2CCCCC2)cc1)Nc1ccc(Br)cc1Cl returned Jurkat NFkB inh inactive, Mdm2-MdmX inh 73.8, 697 NFkB inh inactive, NTR1 agonist inactive, Beta cell apopt inactive, A1 inh inactive, Mdm2 MdmX conf 41.8 and Full FLuc ctr 38.9.
For COc1cc(OC)cc(C(=O)NC(C(=O)NNC(=O)c2cc(Cl)ccc2OC)C(C)C)c1 (centres undefined) the results were Jurkat NFkB inh inactive, Mdm2-MdmX inh inactive, 697 NFkB inh inactive, NTR1 agonist inactive, Beta cell apopt inactive and A1 inh inactive.
